Shown are actives, neighbours in structure and some others; about 3.9% of the full set was active somewhere.
VDR inhibitor: blocks the human vitamin D receptor. VDR-SRC2-3 peptide fluorescence polarization, 2 h. Potency, µM, without a hit: max response, negative = inhibition, hits mostly inhibitors. 400,000 compounds, 0.93% hits; also: % is scaled to controls: 0 for no effect and ±100 for the full control effect
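The screen uses fluorescence polarization to detect compounds that interfere with recruitment of the SRC2-3 coactivator peptide to VDR; plates are read after 2 h at room temperature.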
PLK1 PBD block: inhibitors of human PLK1 polo-box domain binding; Plk1 PBD binding of FITC phosphopeptide, fluorescence polarization; P53350; AID 720504; Potency, µM, without a hit: max response, negative = inhibition, usual class: inhibitors; 360,000 compounds, 2.8% hits; also: series mostly up to about 57 µM; % is scaled to controls: 0 for no effect and ±100 for the full control effect; nearly all actives have a fitted effect of over 65% in size
Target sequence (P53350 whole entry, looked up, the tested form may be a part): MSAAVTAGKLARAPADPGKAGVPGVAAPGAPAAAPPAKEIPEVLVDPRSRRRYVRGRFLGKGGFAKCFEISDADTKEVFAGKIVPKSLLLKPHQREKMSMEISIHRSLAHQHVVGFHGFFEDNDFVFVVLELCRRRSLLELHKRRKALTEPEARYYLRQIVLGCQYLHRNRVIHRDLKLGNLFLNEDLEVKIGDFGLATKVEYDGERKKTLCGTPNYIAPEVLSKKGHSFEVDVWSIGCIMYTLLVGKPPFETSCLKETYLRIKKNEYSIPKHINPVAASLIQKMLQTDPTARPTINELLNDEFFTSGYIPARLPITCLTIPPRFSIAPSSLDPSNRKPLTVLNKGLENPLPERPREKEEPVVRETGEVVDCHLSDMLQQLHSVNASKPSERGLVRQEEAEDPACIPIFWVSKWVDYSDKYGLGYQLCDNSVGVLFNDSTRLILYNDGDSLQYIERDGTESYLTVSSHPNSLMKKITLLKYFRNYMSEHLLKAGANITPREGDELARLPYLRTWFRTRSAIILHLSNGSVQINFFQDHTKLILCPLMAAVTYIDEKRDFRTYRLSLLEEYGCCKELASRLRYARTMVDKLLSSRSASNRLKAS
Tb PFK inh: inhibitors of T. brucei phosphofructokinase; O15648; T. brucei PFK, ADP-Glo luminescence; Potency, µM (series often up to 57.5 µM), without a hit: at the highest dose activity, negative = inhibition, actives largely listed as inhibitors; 330,000 compounds, 0.17% hits;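 also: 0% = uninhibited 1x PFK enzyme wells and -100% = no-enzyme wells; nearly all actives have a fitted effect of over 60% in size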
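ADP-Glo luminescence quantified ADP after 45 min at room temperature, with 1.25 nM T. brucei PFK, 0.1 mM ATP and 0.5 mM fructose-6-phosphate in pH 8.0 TEA buffer. qHTS titrations up to 57 µM; curves classified by quality.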
BRCA1 expr act: BRCA1 expression activation | MCF7-BRCA1-FFLuc reporter, luminescence, 48 h; response scale: scaled: vehicle 0%, 10 µM genistein 100% | Potency, µM (doses to about 46.1 µM), for inactives: top-dose activation, usual class: activators | 380,000 compounds, 1.1% hits; also: nearly all actives have a fitted effect of over 80% in size
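Quantitative HTS in MCF7 cells stably reporting BRCA1 expression via firefly luciferase. Compound treatment lasts 48 h at 37 °C in phenol-red free MEM. Activation is expressed relative to genistein at 10 microM and DMSO.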
Numbers without * were called inactive; ? = inconclusive; nt = not tested or not shown; ! = not active in a repeat. Calls follow the shape of the dose curve; as a rule, active = well fitted curve in the direction sought with a large enough effect; inconclusive = small, poorly fitted or top-dose-only effect, or another doubt; inactive = no such curve, though single readings can be large; an effect the other way counts as inactive or inconclusive. Potency is read from the fitted curve at half-maximal effect.

SMILES	VDR inhibitor	PLK1 PBD block	Tb PFK inh	BRCA1 expr act
Cc1cc(NC(=O)c2cccc(Oc3ccccc3)c2)n[nH]1	-7%	-5%	0%	11µM*
CCOC(=O)c1c(C)c(C(=O)NCCc2ccccc2)c(C)n1C	0%	-12%	-4%	10µM*
CC1(C)OC(=O)N(CC(=O)Nc2ccccc2)C1(C)O (stereo not given)	-13%	27µM*	-18%	16%
CC1=C([N+](=O)[O-])C(c2ccc3c(c2)OCO3)N(C)C(=O)N1C (stereo not given)	?	8.4µM*	0%	-16%
CCOC(=O)c1sc(N2N=C(C)/C(=C\c3ccc(OCC(=O)OC)cc3)C2=O)nc1C	?	13µM*	1%	-15%
CCn1nccc1C(=O)Nc1ccc(Cl)cc1Cl	11%	-3%	-2%	10µM*
CC(C)(C)OC(=O)N1CCN(C(c2ccnc3ccccc23)c2nnnn2-c2ccc3c(c2)OCCO3)CC1 (stereo not given)	nt	-11%	nt	-21%
COCC1=C(C(=O)OC(C)OC(=O)OC(C)C)N2C(=O)[C@@H](NC(=O)/C(=N\OC)c3csc(N)n3)[C@H]2SC1 (stereo not given in full)	-6%	-17%	nt	0%
CSc1ncnc2c1ncn2CCCN1CCN(c2ncccn2)CC1	nt	0%	nt	2%
OC(CSc1nnnn1-c1ccccc1)Cn1c2ccccc2c2ccccc21 (stereo not given)	nt	-11%	nt	-50%
Cc1ccc(S(=O)(=O)N(C)c2ccc(OCC(=O)Nc3cc(C(=O)O)ccc3Cl)cc2)cc1	11%	-7%	nt	7%
CC(=O)NC1=C(C#N)CCC1	nt	nt	nt	-10%
CCCCOc1ccc(-c2nnc(N)s2)cc1	-2%	-3%	6%	6.3µM*
c1csc(CNc2cc(-c3ccoc3)ncn2)c1	20µM*	nt	nt	nt
Cc1ccccc1NCc1ccc(O)c2ncccc12	?	3µM*	0%	-84%
CCc1ccc(S(=O)(=O)c2nnn3c2nc(N2CCOCC2)c2sccc23)cc1	-3%	nt	nt	nt
O=C(O)c1cccc(N2C(=O)C3CC=C(Cl)CC3C2=O)c1 (stereo not given)	?	24µM*	-14%	17%
CC1CCN(c2oc(-c3ccc(OCc4ccccc4Cl)cc3)nc2C#N)CC1	-8%	nt	nt	7%
C/C(=N\Nc1ncc(Cl)cc1Cl)c1ccc2c(c1)OCO2	-21%	3%	-1%	5.6µM*
C[N+]1(CC(=O)c2ccc3c(c2)CCCC3)CCOCC1	nt	nt	nt	6%
CN1C2CCC1/C(=C\c1ccc(F)cc1)C(=O)/C2=C/c1ccc(F)cc1	?	-15%	-8%	-77%
COc1ccc(CN2C(=O)c3cccnc3C2=O)cc1S(=O)(=O)N(C)c1cccc(C)c1	-6%	24µM*	-1%	2%
CC(C)(C)c1ccc(C(=O)Nc2cccc(-n3cnnn3)c2)cc1	3%	-2%	-1%	14%
CC1(C)CN(c2ccc(Br)cc2)C(=O)[C@H]1CC(=O)Nc1ccccc1	nt	-9%	nt	-40%
COc1cc(Cl)c(C)cc1NC(=O)C1CCN(c2nc3ccccc3n3cccc23)CC1	8%	nt	nt	nt
SMILES	VDR inhibitor	PLK1 PBD block	Tb PFK inh	BRCA1 expr act
Cc1ccc(N=Cc2cc3c(cc2[N+](=O)[O-])OCO3)cc1[N+](=O)[O-]	?	?	nt	-14%
Cc1cc(O)c(C(C)C)cc1N=Cc1cc([N+](=O)[O-])ccc1O	?	-17%	-13%	-58%
CN(C)c1ccc(-c2nc3cnccn3c2Nc2ccc3c(c2)OCCO3)cc1	13%	-6%	0%	44%
O=C(CSc1nnc(-c2ccccc2)c(-c2ccccc2)n1)NCc1ccco1	-3%	21µM*	1%	-44%
O=C(Nc1nc(-c2ccccn2)cs1)c1ccccc1-n1cnnn1	?	3.8µM*	-2%	-47%
CCOC(=O)c1c(C)oc2nc(C)nc(N3CCN(c4cc(Cl)ccc4C)CC3)c12	11%	nt	nt	nt
O=C(NCC1CCCO1)c1cc(-c2ccccc2F)no1 (stereo not given)	-12%	-14%	1%	13µM*
Cc1ccccc1NC(=S)NC(=O)c1cc(-c2ccccc2)nc2ccccc12	-7%	30µM*	0%	-24%
COc1ccc(CNc2nc(-c3ccc(N(C)C)cc3)nc3ccccc23)c(OC)c1	35µM*	nt	nt	nt
O=C(O)[C@H](Cc1ccccc1)N1C(=O)c2c(Cl)c(Cl)c(Cl)c(Cl)c2C1=O	?	27µM*	2%	-19%
Cc1nc(=S)n(-c2ccccc2)[nH]1	4%	-18%	-3%	-20%
Cc1ccc(SCC(=O)Nc2ccc3oc(-c4cccc(C)c4)nc3c2)cc1	-5%	nt	nt	nt
COc1ccc(C(O)c2nc(-c3ccc(Cl)cc3)cs2)cc1 (stereo not given)	nt	-4%	nt	2%
COc1ccc(NC(=O)c2nc(-c3ccc(C)cc3)n3c2CCCCC3)cc1	-5%	nt	nt	nt
COc1cc(/C=C2/SC(=O)NC2=O)ccc1OC(=O)c1ccco1	-4%	-20%	-2%	-25%
O=C(c1ccccc1)c1cc2ccccc2o1	11%	-6%	7%	10µM*
O=C(O)C1Nc2c(Cl)cc(Cl)cc2C2C=CCC12 (stereo not given)	?	7.5µM*	?	-22%
O=C(NC(=O)c1ccc(F)cc1F)Nc1ccc(Cl)cc1	-11%	-11%	-3%	2.8µM*
Clc1ccccc1Cn1nnc2c(N3CCCC3)ncnc21	-6%	-2%	2%	-1%
CC/C=C\C/C=C\C/C=C\C/C=C\C/C=C\CCCC(=O)O	40µM*!	nt	nt	nt
O=C(Oc1ccccc1)c1ccc(NC(=O)c2ccco2)cc1	-22%	24µM*	-4%	?
O=C(c1ccc(F)cc1)c1cc2ccccc2o1	1%	-1%	-7%	11µM*
O=C(/C=C/c1ccco1)NCC(=O)N/N=C/c1ccc(Cl)cc1	7%	-9%	0%	-9%
COc1ccc(CCC(=O)N2c3ccccc3N=C(c3ccc4c(c3)OCO4)C2C(=O)NCc2ccccc2)cc1 (stereo not given)	nt	-13%	nt	nt
COc1cc(C(=O)Nc2nonc2-c2ccc(Cl)cc2)cc(OC)c1OC	7%	nt	nt	nt
SMILES	VDR inhibitor	PLK1 PBD block	Tb PFK inh	BRCA1 expr act
CN(c1ccccc1)S(=O)(=O)c1cc(C(=O)NCCCn2ccnc2)ccc1Cl	-17%	-6%	6%	-21%
COc1ccc(CNc2ncnc3ccc(-c4ccoc4)cc23)c(OC)c1	40µM*	nt	nt	nt
COC(=O)c1cc2oc3ccccc3c2n1CC(=O)Nc1ccc(N(C)C)cc1	4%	nt	nt	nt
O=C(O)c1ccccc1N(c1ccccc1)c1ccccc1	35µM*	-25%	nt	2%
O=C(O)CCc1ccc(-c2ccccc2)o1	20µM*	?	8%	-45%
O=S1(=O)c2cccc3cccc(c23)N1CCCN1CCN(c2ccc(F)cc2)CC1	0%	nt	nt	nt
Oc1cccc(C(=S)N2CCCCC2)c1	?	11µM*	-12%	9%

Source: PubChem BioAssay
